Most compounds without a hit are left out; they make up all but 3.5% or so of the library.
FBW7 activator = human FBW7 E3 ligase activation, primary screen. AlphaScreen FBW7–phospho-cyclin E peptide binding, activator screen. actives 0.13% (n = 650,000). Q969H0. normalized activity (activation), % at 26.1 µM; in the data active = normalized activity above about 1.9%;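 also: purified mutant Fbw7 with reduced substrate affinity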
TEAD-YAP inh = TEAD-YAP interaction inhibition; HEK-TIYL cells, TEAD-Gal4/YAP UAS-luciferase luminescence; inhibition, % at 9.12 µM; actives 1.4% (n = 640,000); in the data active = inhibition above about 32%;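 also: 0% = median of test compound wells and 100% = reference inhibitor wells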
GPR151 ag = activates the human receptor GPR151; PathHunter beta-arrestin GPR151 cells, luminescence; activation, % at 11.2 µM; actives 1% (n = 650,000); AID 1508602; in the data active = activation above about 4.9%;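 also: 0% = median of compound wells and 100% = cells with positive control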
MITF primary = human MITF inhibition, primary screen. actives 0.91% (n = 650,000). O75030. AlphaScreen MITF homodimerization, bead proximity signal. inhibition, % at 2.6 µM. AID 1259374; in the data active = inhibition above about 50%;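 also: 0% = vehicle wells with protein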
Target sequence (O75030 whole entry, looked up): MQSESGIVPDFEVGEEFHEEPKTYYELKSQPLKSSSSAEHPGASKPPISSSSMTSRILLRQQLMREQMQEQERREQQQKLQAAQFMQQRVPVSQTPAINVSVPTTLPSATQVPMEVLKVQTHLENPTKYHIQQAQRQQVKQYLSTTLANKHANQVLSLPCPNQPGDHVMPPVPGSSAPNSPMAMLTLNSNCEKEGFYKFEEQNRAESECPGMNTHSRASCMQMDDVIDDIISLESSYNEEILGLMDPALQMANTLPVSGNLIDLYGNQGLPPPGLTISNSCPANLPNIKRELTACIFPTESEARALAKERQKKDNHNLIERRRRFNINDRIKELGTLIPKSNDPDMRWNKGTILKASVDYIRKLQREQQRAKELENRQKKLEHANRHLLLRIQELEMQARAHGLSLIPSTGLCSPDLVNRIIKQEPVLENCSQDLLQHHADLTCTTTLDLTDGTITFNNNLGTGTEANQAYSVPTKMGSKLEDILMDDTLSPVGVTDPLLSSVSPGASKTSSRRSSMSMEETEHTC
MITF confirm = human MITF inhibition, confirmation; shares compounds with MITF primary; AlphaScreen MITF homodimerization, biotin/His-MITF beads; inhibition, % at 2.6 µM; actives 16% (n = 4,700); AID 1259372;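 active = inhibition above a cutoff derived from the DMSO control wells, cut at about 28% in these data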;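 also: 0% = MITF dimer wells with DMSO only; inhibitors lower the bead chemiluminescence by keeping MITF from dimerizing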
AS interf DR = AlphaScreen optical interference, dose response counter-screen. shares compounds with MITF primary. AlphaScreen optical interference counterscreen, cell-free. IC50, µM. actives 6% (n = 480). AID 1259373; call rule not given here
AS interf ctr = counter-screen: compounds optically interfering with AlphaScreen; shares compounds with MITF primary; LysRS AlphaScreen counterscreen, signal interference, triplicate; inhibition, % at 2.6 µM; actives 7.6% (n = 4,700); AID 1259376;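 active = inhibition above a cutoff derived from the DMSO control wells, cut at about 30% in these data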
* = called active by the depositor; . = not tested or not shown.

SMILES | FBW7 activator | TEAD-YAP inh | GPR151 ag | MITF primary | MITF confirm | AS interf ctr | others
C=CCOc1ccccc1CN(C)CCc1ccccn1 | 0.2 | 8.9 | -0.4 | 64.8* | -11.7 | -7.2
CCCCC(C(=O)O)N1C(=O)/C(=C\c2ccco2)SC1=S (stereo not given) | -0.1 | -2.1 | -0.2 | 27.6 | . | .
COC(=O)c1sc(NC(=O)CN2CCCCC2C)c(C(=O)OC)c1C (stereo not given) | -0.2 | 2.8 | 2.8 | 58.8* | 0.7 | 0.1
C/C(Cl)=C/Cn1c(NCCc2ccccc2)nc2c1c(=O)n(C)c(=O)n2C | -0.2 | 5.9 | 0.3 | -1.0 | . | .
CCN1CCCC1CNCC(O)COc1ccccc1 (stereo not given) | 0.3 | 2.4 | -0.8 | 55.6* | -12.1 | -7.3
Cc1cc(Cl)cc(C)c1OCCOCCNC(C)(C)C | 0.0 | 2.9 | 0.4 | 66.7* | -10.9 | -9.2
CCOC(=O)Cc1[nH]nc2c1C1(C(=O)N(CC)c3ccccc31)C(C#N)=C(N)O2 (stereo not given) | -1.1 | -0.9 | 0.2 | 60.1* | 27.5* | -16.0 | AS interf DR=>6.48
CC1(C)CC(=O)c2cn(-c3ccc(Cl)cc3)c(=N)c(C#N)c2C1 | 0.0 | -8.4 | 0.6 | 54.8* | 0.7 | 0.4
CCOC(=O)c1ccc(NC(=S)NC(=O)/C=C/c2ccco2)cc1 | 0.1 | -1.3 | -0.1 | 69.1* | 3.7 | 3.3
COc1ccccc1C(=O)NC(=S)Nc1ccccc1C(=O)O | 0.1 | 22.0 | -2.0 | -4.4 | . | .
Clc1ccc(OCCN2CCCC2)c2ccccc12 | -0.2 | -6.7 | 1.5 | 53.0* | -9.3 | -5.0
CCOc1ccc(CN2CCC(C(=O)NCc3ccco3)CC2)cc1 | 0.5 | 2.3 | -2.3 | 83.2* | 14.1 | 14.2
Clc1ccc(/C=N/Nc2nncc3ccccc23)cc1Cl | 0.1 | -27.9 | 1.2 | 16.5 | . | .
Cn1c(-c2ccc(-c3ccccc3)cc2)cnc1NCc1cccnc1 | 0.7 | -43.8 | 0.1 | 62.9* | -13.4 | -3.0
O=C(COC(=O)c1cccnc1)Nc1ccc2ccccc2c1 | 0.1 | -5.6 | -0.8 | 6.4 | . | .
CCc1ccc(NS(=O)(=O)c2c(C)[nH]c(=O)[nH]c2=O)cc1 | -0.2 | -5.1 | -0.9 | -1.1 | . | .
O=C(O)CCCCCn1c(SCc2nc3ccccc3[nH]2)nc2ccsc2c1=O | 0.1 | -6.2 | -0.1 | 61.1* | -10.9 | -6.9
O=c1cc2c(nn1-c1ccc(F)cc1)c1ccccc1n2Cc1ccccc1 | 0.0 | 6.0 | 0.2 | 4.9 | . | .
Cc1ccc(-c2nc(CCNC(=O)c3cccc(Br)c3)cs2)cc1 | 0.0 | -5.6 | 3.7 | 5.5 | . | .
CC1CN(Cc2ccc(C(F)(F)F)cc2)CC(C)O1 (stereo not given) | 0.1 | 7.8 | -0.6 | 55.2* | 0.7 | 3.7
Cc1cnc(NC(=O)CN2CCC(O)(c3ccccn3)CC2)s1 | -0.1 | 2.6 | 0.1 | -1.4 | . | .
CC1NC(=O)NC1CCCCCC(=O)OCC(=O)c1ccccc1 (stereo not given) | -0.6 | -8.9 | -1.6 | 114.6* | 117.7* | 100.3*
CCOc1cc(C)nc(N2CCc3c(nc(N4CC(C)OC(C)C4)[nH]c3=O)C2)n1 (stereo not given) | 0.0 | -7.4 | 0.5 | -8.2 | . | .
C=CCc1cc(C)ccc1OCCCN1CCOCC1 | -0.1 | 4.6 | 4.0 | 72.4* | -11.8 | 37.5*
Clc1ccc2c(c1)CC(c1nc(Nc3cncnc3)c3ccccc3n1)CO2 (stereo not given) | 0.3 | 1.6 | -0.2 | 50.6* | 55.4* | 2.9 | AS interf DR=>6.48
SMILES | FBW7 activator | TEAD-YAP inh | GPR151 ag | MITF primary | MITF confirm | AS interf ctr | others
Cc1ccc2sc(-c3ccc(NC(=O)c4ccc(Br)cc4)cc3)nc2c1 | 0.0 | -5.5 | 1.9 | 11.6 | . | .
CCCOC(=O)C(C)Nc1n[nH]c(=S)[nH]c1=O (stereo not given) | -0.8 | -3.4 | -0.5 | 55.1* | -1.4 | 20.1
CCN(CC)CCCOc1c(OC)cccc1OC | 0.2 | 8.7 | 1.4 | 74.7* | 14.1 | -12.3
COc1ccc(-c2cccc(C(=O)NCCCN3CCCC3=O)c2)cc1 | -0.1 | -10.1 | 2.0 | -10.1 | . | .
O=C(CNCCN1CCCCC1)Nc1ccc(N2CCCCCC2)cc1 | -0.1 | 0.9 | 0.0 | 90.8* | 8.2 | 34.4*
COc1cc(C)ccc1OCCCN1CC(C)OC(C)C1 (stereo not given) | 0.1 | -11.1 | 0.2 | 45.2 | . | .
CN(C)C(CNCC(=O)N1CCc2ccccc21)c1ccco1 (stereo not given) | -0.4 | -9.7 | -1.2 | 62.2* | 1.8 | 9.5
CC(C)(C)CC(C)(C)NC(=O)c1cccc([N+](=O)[O-])c1 | 0.8 | 1.6 | -1.8 | 70.2* | 1.9 | 10.0
Cn1c(C2CCCN2)nc2ccccc21 (stereo not given) | -1.2 | 9.5 | 1.5 | 12.2 | . | .
O=C(O)c1ccc(-n2cccc2/C=C2/NC(=O)N(c3ccc(Cl)cc3)C2=O)cc1 | -0.1 | -14.5 | -0.5 | 55.2* | 73.9* | 33.8*
Cc1cccnc1NCc1ccc(O)c2ncccc12 | -0.7 | -4.4 | 0.8 | 64.2* | 51.5* | 90.9*
COc1ccc(C(=S)N2CCCCC2)cc1OC(=O)CCc1ccccc1 | -0.1 | 3.7 | 0.8 | 60.8* | 10.1 | 14.6
Cc1cncc2c(S(=O)(=O)N3CCCN(C(=O)CN)C[C@@H]3C)cccc12 | -0.5 | -6.7 | 2.5 | 11.3 | . | .
O=S(=O)(Nc1ccc(S(=O)(=O)N2CCCCC2)cc1)c1cccc(C(F)(F)F)c1 | -0.1 | -11.2 | -1.5 | -2.3 | . | .
COC(=O)c1c(C)oc2ccc(NS(=O)(=O)c3ccc(Cl)cc3)cc12 | 0.1 | 15.8 | 0.4 | -4.9 | . | .
Cc1cc2c(cc1C)-c1nc3ccccc3cc1C2=O | 0.0 | -29.9 | -2.5 | 4.2 | . | .
CCN(CC)C(=O)CN1CCN(c2ncccn2)CC1 | 0.0 | 0.5 | 1.5 | 55.6* | 17.6 | 9.6
CN(C)c1nc(N(C)C)nc(N2CCOCC2)n1 | 0.0 | 6.5 | 0.3 | -0.5 | . | .
Cc1ncoc1C(=O)N1CCOc2ccc(C(O)C(C)C)cc2C1 (stereo not given) | 0.0 | -0.6 | -1.5 | 0.8 | . | .
OCCOCCN1CCN(Cc2cc(Br)cs2)CC1 | 0.0 | 4.2 | -0.1 | 71.3* | 4.4 | 14.6
O=C(NCc1ccccc1)N1CCN2C(=O)[C@@H]3CCCN3C(=O)[C@H]2C1 | -0.4 | 2.1 | 0.4 | 77.5* | 74.3* | -9.3 | AS interf DR=>6.48
O=C(NCCN1CCOCC1)c1cccc(C(=O)NCCN2CCOCC2)c1 | 0.2 | 2.3 | -0.3 | -6.9 | . | .
CCOC(=O)c1c(NC(=O)/C=C/C(=O)O)sc2c1CCCCC2 | -0.1 | 21.0 | 1.5 | -4.4 | . | .
Cn1ncc2c(N3CCN(Cc4ccc5c(c4)OCO5)CC3)ncnc21 | 0.8 | 2.4 | 0.6 | 5.6 | . | .
O=C(NC1CCN(Cc2ccccc2)CC1)c1cnc(NC2CCN(Cc3ccccc3)CC2)s1 | 0.1 | 0.6 | -2.2 | 13.6 | . | .
O=C(NCCc1ccccc1)c1nnc(-c2cccnc2)o1 | -0.1 | 1.6 | 0.0 | -5.6 | . | .
O=C(Nc1cccc(NC(=O)c2cc(Br)cc(Br)c2I)c1)c1ccco1 | -0.1 | -3.5 | -0.6 | 1.0 | . | .

Assay outcomes from PubChem BioAssay.
